Measured values reported in the supplement of paper PMC3334620.
Over roughly 33,000 sequences, “E-score (-0.5 to 0.5)” has its median near -0.056; the highest 2% begin near 0.38. What follows is part of a selection rich in the highest values, with near analogues and random picks from the rest.

Biological target: Stb4 (UniProt P50104)
Assay: PBM E-score (8-mer binding enrichment) (E-score (-0.5 to 0.5)); higher = stronger / more preferred TF binding
Conditions: protein concentration: 200 nM; construct: GST-DNA-binding domain
Protocol: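 Universal 'all 10-mer' protein binding microarrays (Agilent AMADID 015681) probed with GST-tagged S. cerevisiae TFs (full-length or DBD) made by in vitro transcription/translation (PURExpress), about 100-200 nM. Bound TF was detected with fluorescent anti-GST. Each ungapped 8-mer (which stands for itself and its reverse complement) is scored by the PBM enrichment score (E-score), a modified Wilcoxon-Mann-Whitney statistic from -0.5 to +0.5, computed with the Universal PBM Analysis Suite. Scale: above 0.35 generally sequence-specific binding.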

Sequence of UniProt P50104 (P50104 whole entry): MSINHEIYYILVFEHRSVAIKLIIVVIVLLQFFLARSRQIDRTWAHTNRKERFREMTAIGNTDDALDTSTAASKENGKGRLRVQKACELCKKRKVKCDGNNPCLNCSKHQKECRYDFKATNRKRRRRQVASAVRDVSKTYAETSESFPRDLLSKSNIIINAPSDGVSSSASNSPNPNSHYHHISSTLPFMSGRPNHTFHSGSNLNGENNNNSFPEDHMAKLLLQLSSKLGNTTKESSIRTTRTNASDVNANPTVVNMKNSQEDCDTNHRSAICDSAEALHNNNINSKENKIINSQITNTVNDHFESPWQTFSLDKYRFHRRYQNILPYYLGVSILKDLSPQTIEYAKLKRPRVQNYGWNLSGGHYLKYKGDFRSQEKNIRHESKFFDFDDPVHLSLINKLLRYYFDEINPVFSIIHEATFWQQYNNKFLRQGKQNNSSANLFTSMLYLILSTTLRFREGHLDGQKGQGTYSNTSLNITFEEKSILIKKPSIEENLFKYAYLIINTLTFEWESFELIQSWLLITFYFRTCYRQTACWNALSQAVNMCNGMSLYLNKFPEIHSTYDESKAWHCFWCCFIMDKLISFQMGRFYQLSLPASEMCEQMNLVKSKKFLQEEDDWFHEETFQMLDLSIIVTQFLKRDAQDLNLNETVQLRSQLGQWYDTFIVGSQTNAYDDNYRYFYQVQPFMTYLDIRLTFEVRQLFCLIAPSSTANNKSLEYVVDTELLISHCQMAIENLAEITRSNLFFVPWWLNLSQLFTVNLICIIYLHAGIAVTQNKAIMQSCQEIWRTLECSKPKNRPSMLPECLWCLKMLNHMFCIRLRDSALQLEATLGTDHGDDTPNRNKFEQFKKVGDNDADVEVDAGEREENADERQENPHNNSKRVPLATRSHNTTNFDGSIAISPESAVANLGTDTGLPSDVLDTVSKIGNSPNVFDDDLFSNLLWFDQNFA

Row | Sequence | PBM E-score
1 | CGTCCCGA | 0.402
2 | GATCGGGA | 0.359
3 | CGGATCAG | 0.33
4 | GAAACAGA | -0.0644
5 | CCGACGCC | 0.343
6 | ATGCCAAG | -0.177
7 | ATTTCCAA | 0.0026
8 | GCCGAGGC | 0.436
9 | AATAACTC | -0.0405
10 | ACTTCCCA | -0.158
11 | GCGGATAC | 0.367
12 | CGGCGGAA | 0.408
13 | AGGATACC | 0.0351
14 | AATCCGGA | 0.363
15 | AGGATAAG | -0.0142
16 | CCGGAATA | 0.347
17 | CACCCCAC | 0.0245
18 | CCGAGAGC | 0.388
19 | ACCGCAGG | 0.0861
20 | ACTCGGGC | 0.263
21 | GAATCCGC | 0.206
22 | ATATCGGC | 0.316
23 | CGATCCGA | 0.475
24 | CTACCCGC | 0.273
25 | ACAAGGCT | -0.138

Row | Sequence | PBM E-score
26 | ATTAGCCA | -0.26
27 | CCGTTCCA | 0.183
28 | GTCGAGAC | 0.0445
29 | AAGCCGCA | 0.167
30 | CTTCCGCC | 0.297
31 | CACGCTCG | 0.119
32 | ATTCGGGG | 0.34
33 | CTCCGACA | 0.227
34 | CACGAGGA | -0.11
35 | CCGCCAAG | -0.059
36 | ATCGGCAC | 0.34
37 | CACTTGAG | -0.265
38 | CAACTAGA | -0.182
39 | CCCTGACC | 0.0155
40 | ACTCCGTA | 0.0548
41 | CAATTCTA | -0.196
42 | GTGATGGA | -0.00596
43 | ACGAATCC | 0.009
44 | CATACCGA | 0.287
45 | CAATGCGG | 0.0433
46 | CTCAAACC | -0.0373
47 | AACGGATG | 0.304
48 | CCGAGCTC | 0.435
49 | AGGGTGTA | -0.093
50 | GGTCCGAA | 0.416

Row | Sequence | PBM E-score
51 | CTCGGGCC | 0.343
52 | ATTTATGG | -0.152
53 | AGCTCGTG | 0.0631
54 | ACATCCTG | -0.0816
55 | CACTCGAA | -0.267
56 | TCGGTAAA | 0.433
57 | GATCCGGC | 0.396
58 | CTAGCCGC | 0.21
59 | GCCGAGGA | 0.4
60 | AATACCCA | -0.00809
61 | CGGCCTGA | 0.0862
62 | CCACTTGA | -0.0304
63 | CCGGATAC | 0.409
64 | CCTGCCGA | 0.359
65 | TCAGAGGA | -0.183
66 | GGTTCGCA | 0.0434
67 | CGGACCCG | 0.346
68 | CGATTATC | 0.15
69 | AACTCATA | 0.148
70 | CTTCGTCA | -0.177
71 | TTGCGAAA | 0.116
72 | CGATACTC | 0.065
73 | GTGTCGCA | -0.0287
74 | CTCGGATC | 0.481
75 | ACTTCCCG | 0.354

Row | Sequence | PBM E-score
76 | ATCGAGAA | -0.157
77 | ACTCTAGG | -0.212
78 | CGGATCGC | 0.361
79 | TATACCGA | 0.383
80 | AGGGCCCG | 0.205
81 | AATACCCT | 0.0669
82 | AGGAGAAC | -0.179
83 | AATCGGCC | 0.191
84 | CACGAAAG | -0.148
85 | TACTCGCA | -0.0584
86 | GCCTACCC | 0.0606
87 | ACCGAAAG | 0.231
88 | ATGTAGCC | 0.136
89 | CACGAGCA | -0.18
90 | AGTTCCAG | -0.136
91 | GCCGGAAC | 0.428
92 | AACGGAAC | 0.348
93 | ACCGGCAA | 0.229
94 | AGCCCGAG | 0.231
95 | AGGTTCGC | 0.0812
96 | CCACGGCG | -0.0429
97 | AAATCCGA | 0.396
98 | TCTAGCAA | -0.0809
99 | CGACTCAC | 0.0516
100 | CATTCAAA | 0.048

Row | Sequence | PBM E-score
101 | AATTTGCC | 0.0997
102 | ACCATCCG | 0.406
103 | CGGAAGGC | 0.373
104 | CCTAGTAG | -0.0242
105 | AGTCCGAG | 0.371
106 | CCTACCCA | -0.208
107 | CCGAGGAG | 0.393
108 | AGTTAAAA | 0.045
109 | TATCCGCA | 0.408
110 | ACTATCCT | -0.0638
111 | AACCGGGG | 0.164
112 | GACCCGCC | 0.0652
113 | AGTGATAG | -0.33
114 | GAACGGTC | 0.148
115 | CTTCCGCA | 0.331
116 | TATGAAGA | -0.0238
117 | ATCCGGAT | 0.459
118 | GTGAAAGA | 0.0652
119 | GGTTCGGA | 0.442
120 | ACACCCGC | 0.164
121 | AGGAACTC | -0.0879
122 | ATCTCCGA | 0.396
123 | ACTCCCGC | 0.234
124 | CCGGCCAA | 0.271
125 | ATAAACCC | 0.0851

Row | Sequence | PBM E-score
126 | CAGGCGAG | -0.294
127 | GCAAGTAA | -0.0627
128 | CCTCCCCA | -0.0256
129 | CCGGATGC | 0.396
130 | ATTATCTC | 0.0642
131 | CGATCCCG | 0.342
132 | GACGAGCC | -0.0685
133 | ACCGAGCC | 0.356
134 | TAGTTTGA | -0.121
135 | GAGCCGAA | 0.423
136 | GGGACCGA | 0.265
137 | ATCCGATC | 0.428
138 | ATTAGAAT | -0.0347
139 | AAACCATA | -0.0199
140 | TCTAGTAA | -0.126
141 | GGAGTGTA | 0.0839
142 | CCCCGAGG | 0.375
143 | AGAAGGGG | -0.169
144 | GCTCCCAA | -0.272
145 | GCAAGTGA | -0.0836
146 | CAGGCCAA | -0.0749
147 | ACCTTCGG | 0.404
148 | GCCGAGCA | 0.357
149 | AGGATAGA | -0.107
150 | CGTCGGGA | 0.383

Row | Sequence | PBM E-score
151 | TATCAAGA | -0.216
152 | CCTTGATA | -0.351
153 | TGAGCTAA | -0.15
154 | CTACCGAA | 0.365
155 | TCGGAAGA | 0.455
156 | ATCTCGAA | -0.0183
157 | GATGCCGA | 0.411
158 | CTTCCTCA | -0.208
159 | ACTCGGAG | 0.362
160 | CTGAAATC | -0.0865
161 | CGCCTTTC | -0.0815
162 | AATCCGTA | 0.12
163 | GATGCTTA | -0.00303
164 | CCGAGTCA | 0.381
165 | GCGCAAAC | -0.0362
166 | ATGCGGGG | 0.0133
167 | GACAAGTA | -0.0988
168 | TCACCCGA | 0.407
169 | AACTCGGC | 0.364
170 | AGCGGATG | 0.275
171 | TTCGGCAA | 0.454
172 | GGCGTTCA | -0.0303
173 | GCAGCCTA | -0.153
174 | ATCGGCTC | 0.279
175 | AACTTCGC | -0.041
